# Measurements reported in PubChem BioAssay (NCATS).
# Records with an inconclusive call do not appear. Active and inactive are the calls of the source. Calls follow the shape of the dose curve; as a rule, active = well fitted cell-killing curve with a large enough effect; inconclusive = small, poorly fitted or top-dose-only effect; inactive = flat fitted curve, though single readings scatter.
# Experiment: Cell Viability - LYMP2-008 (AID 980); also: nearly all actives have a fitted effect of over 60% in size
# Settings: LYMP2-008 lymphoblastoid cell viability, qHTS; series mostly up to 92.2 µM
# From the text: NIH Chemical Genomics Center [NCGC]
# NIH Molecular Libraries Screening Centers Network [MLSCN]
# National Institutes of Environmental Health Sciences [NIEHS]
# National Toxicology Program [NTP]
# We have developed a 1536-well cell-based assay for quantitative high throughput screening (qHTS) against a number of cell lines to determine in vitro cytotoxicity of small molecules. This particular assay uses a human lymphoblastoid cell line (LYMP2-008) purchased from Coriell Institute for Medical Research.
# NCGC Assay Protocol Summary:
# The CellTiter-Glo luminescent cell viability assay (Promega) is a homogeneous method to measure the number of viable cells in culture. The end point readout of this assay is based on quantitation of intracellular ATP, an indicator of metabolic activity, using the luciferase reaction. Luciferase catalyzes the oxidation of beetle Luciferin to oxyluciferin and light in the presence of ATP. The luminescent signal is proportional to amount of ATP present.
# Using the CellTiter-Glo luminescent cell viability assay, the amount of cellular ATP was measured in the lymphoblastoid cell line with complete culture medium following compound treatment for 24 hours. The assay was performed in opaque white Kalypsys 1536-well plates. In the screen, tetraoctylammonium bromide was used as positive control. Library compounds were measured for their ability to cause acute toxicity in the cell line, as reflected by a decrease in intracellular ATP levels, in a concentration-dependent manner. […] AC50 values were determined from concentration-response data modeled with the standard Hill equation.
# qHTS protocol for CellTiter Glo lymphoblastoid cellular assay
# [Step] [Parameter] [Value] [Description]
# 1. Reagent; 5 uL; 2500 lymphoblastoid cells/well
# 2. Time; 5 hr; 37 C incubation
# 4. Controls; 23 nL; Tetraoctylammonium bromide 6.4pM to 92 uM
# 5. Time; 24 hr; 37 C incubation
# 6. Reagent; 5 uL; CellTiter Glo reagent
# 7. Time; 30 min; Room Temperature
# 8. Detection; Luminescence; Viewlux plate reader
# Keywords: cell viability, cytotoxicity, lymphoblastoid cell line, luminescence, NTPHTS, NTPHTS_NCGC, NIEHS, DSSTox, MLSMR, MLSCN, NIH Roadmap, qHTS, NCGC
row,Compound,outcome
1,COc1cc(OC)c(OC)cc1C=O,inactive
2,C[C@]12CCC(=O)C=C1CC[C@@H]1[C@@H]2CC[C@@]2(C)[C@H]1CC[C@]2(C)O,inactive
3,C[C@]1(O)CC[C@H]2[C@@H]3CCC4=CC(=O)CC[C@]4(C)[C@@]3(F)[C@@H](O)C[C@@]21C,inactive
4,COP(=S)(OC)Oc1ccc(SC)c(C)c1,inactive
5,CC(C)c1cccc(C(C)C)c1O,inactive
6,CCCC(C)(COC(N)=O)COC(N)=O,inactive
7,Oc1ccc(Cl)cc1,inactive
8,CN1C[C@H](C(=O)N[C@]2(C)O[C@@]3(O)[C@@H]4CCCN4C(=O)[C@H](Cc4ccccc4)N3C2=O)C=C2c3cccc4[nH]cc(c34)C[C@H]21,inactive
9,Nc1ccccc1C(=O)O,inactive
10,COC(=O)C(c1ccccc1)C1CCCCN1 (stereo not drawn),inactive
11,Clc1ccc(C(c2ccc(Cl)cc2)C(Cl)(Cl)Cl)cc1,inactive
12,CC(C)NC(C)C,inactive
13,C[C@]12CCC(=O)C=C1CC[C@@H]1[C@@H]2CC[C@]2(C)C(=O)CC[C@@H]12,inactive
14,Nc1ccccc1,inactive
15,NCCc1ccc(O)cc1,inactive
16,CCC(C)(C)c1ccc(O)cc1,inactive
17,O=P1(N(CCCl)CCCl)NCCCO1 (stereo not drawn),inactive
18,CCOC(=O)CC(SP(=S)(OC)OC)C(=O)OCC (stereo not drawn),inactive
